From PubChem BioAssay
Potency and affinity values are given separately. Activity calls are given as the source filed them. No cut-off is given here; in the data, nearly all actives have IC50 up to about 0.98 µM.

target: Calcium-dependent protein kinase 1 (Plasmodium falciparum (isolate 3D7)) (UniProt P62344); experiment: PfCDPK1 kinase inhibitors, biochemical, TCAMS library (AID 1159585); conditions: recombinant PfCDPK1, Kinase-Glo ATP depletion luminescence;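 note: inhibitors leave more ATP so luminescence rises with inhibition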
Sequence (P62344 whole entry, looked up): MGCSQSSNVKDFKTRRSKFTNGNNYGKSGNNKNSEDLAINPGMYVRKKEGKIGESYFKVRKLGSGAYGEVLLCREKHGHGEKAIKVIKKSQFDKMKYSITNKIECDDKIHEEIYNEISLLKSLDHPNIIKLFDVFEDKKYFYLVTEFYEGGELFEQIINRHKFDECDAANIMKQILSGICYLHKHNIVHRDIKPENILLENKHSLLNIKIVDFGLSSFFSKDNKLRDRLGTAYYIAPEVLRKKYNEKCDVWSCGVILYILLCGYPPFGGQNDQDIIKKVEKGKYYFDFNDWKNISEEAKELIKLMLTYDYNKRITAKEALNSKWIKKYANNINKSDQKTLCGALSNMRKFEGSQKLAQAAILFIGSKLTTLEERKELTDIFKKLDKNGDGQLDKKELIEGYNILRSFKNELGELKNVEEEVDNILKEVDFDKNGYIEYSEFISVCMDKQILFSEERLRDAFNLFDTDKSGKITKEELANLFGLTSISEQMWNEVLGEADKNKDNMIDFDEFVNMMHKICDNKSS

outcome, inactive:
c1cncc(Oc2ccc(Nc3ccnc4cc(-c5cccc(CN6CCCCC6)c5)ccc34)cc2)c1
CCCC(C)NC[C@@H](O)[C@H](Cc1ccccc1)NC(=O)c1cc(C2CCCC2)cc(N2CCCCS2(=O)=O)c1 (stereo not given in full)
O=C(Nc1ccc(Cl)cc1)Nc1cccc(-c2ccc(-c3nc4ccccc4[nH]3)cc2)c1
CC(=O)c1ccc(NC(=O)Nc2ccc(N(C)c3ccnc(NC4CC4)n3)cc2)cc1
CCOc1c(N2CCN(CCCCNC(=O)c3ccc(NC(=O)c4ccc(Cl)cc4)cc3)CC2)ccc2ccccc12
CCCCc1cc(NCc2ccncc2)nc(Nc2ccc(C)cc2)n1
Cc1ccc(F)c(C(=O)Nc2cccc(-c3nn4ccccc4c3-c3ccnc(Nc4cccc(F)c4)n3)c2)c1F
O=C(CSc1ccccn1)Nc1c(F)cccc1F
Cc1cccc2[nH]c(-c3ccc(-c4ccc(NC(=O)Nc5ccc(Cl)c(Cl)c5)cc4)s3)nc12
O=c1ccc2ncc(Cl)c3c2n1CC3CN1CCC(NCc2cc3c(cn2)OCCO3)CC1 (stereo not given)
Cc1cc(-c2nc3cncc(-c4cccc(CN5CCCC5Cc5cccnc5)c4)c3n2C)nn1C (stereo not given)
C=C[C@]1(C)C[C@@H](OC(=O)NC(=O)C2CCN(C(=O)CSc3ccccc3)CC2)[C@]2(C)[C@H](C)CC[C@]3(CCC(=O)[C@H]32)[C@@H](C)[C@@H]1O
COc1ccc2c(c1)[nH]c1c(/C=C/c3ccc([N+](=O)[O-])cc3)nccc12
CN1CCN(CCCN(Cc2cccc(-c3ccc(CNCc4ccc5c(c4)OCO5)cc3)c2)C(=O)CCC2CCCC2)CC1
Cc1cc(N[C@@H](Cc2ccccc2)C(=O)NCc2cccc(F)c2)nc(NCCc2cccnc2)n1
O=S(=O)(c1cc(Cl)c(Cl)cc1Cl)N1CCCCC(c2ccc(C(F)(F)F)cc2)=N1
COc1ccc(CCn2c(=N)c(C(=O)NCc3ccc(C)cc3)cc3c(=O)n4ccccc4nc32)cc1
FC(F)(F)c1cccnc1N1CCC(Nc2nc3ccc(Cl)cc3[nH]2)CC1
CCOc1cccc2nc(NCCCNCc3ccc(Cl)c(Cl)c3)cc(NCCCNCc3ccc(Cl)c(Cl)c3)c12
O=[N+]([O-])c1ccc2ncnc(Nc3ccc(F)c(Cl)c3)c2c1
O=C(NCc1ccc(F)cc1)Nc1ccc(-c2cccc(-c3nc4ccc(F)cc4[nH]3)c2)cc1
Clc1ccc(-c2ccc(C=NNc3nc(Nc4ccccc4)nc(Nc4ccccc4)n3)o2)cc1Cl
COc1ccc(Nc2c3ccc(Cl)cc3nc3ccc(OC)cc23)cc1
CCC(C)NC(=O)CN1CN(c2ccccc2)C2(CCN(C(=O)c3ccc(C(C)(C)C)cc3)CC2)C1=O (stereo not given)
COc1ccc(C2CCN(CCCCNC(=O)c3ccc(NC(=O)c4ccc(Cl)cc4)cc3)CC2)c(C)c1
O=C(NCCc1ccccc1)c1cc(-c2cccnc2)cnc1NCC1CC1
Cc1nccc2c(NC(=O)N[C@@H]3CCN(c4ncc(C(F)(F)F)cc4Br)C3)cccc12
Nc1cccc(CNCc2cccc(-c3cccc(-c4nc5ccc(C(F)(F)F)cc5[nH]4)c3)c2)c1
CC1CN=C(c2cccc(NC(=O)Nc3cccc(C4=NCC(C)N4)c3)c2)N1 (stereo not given)
COc1ccc(-c2ccc(CN(C)C3CCC(NC(=O)c4cc5ccccc5[nH]4)CC3)cc2)cn1 (stereo not given)
N#Cc1ccc(-c2ccc(C(=O)NC3CCN(CCN4CCC(c5cn(CCO)c6ccccc56)CC4)CC3)cc2)cc1
COc1ccc(S(=O)(=O)Nc2cc(C)cc(Br)c2OC)cc1N1CCN(C(=O)C(Cl)(Cl)Cl)CC1
CC(C)CNCc1ccc(-c2ccccc2CN(C(=O)NCCc2ccccc2)C2CCN(Cc3ccccc3)CC2)cc1
c1ccn2c(Sc3ncnc4sccc34)ncc2c1
CC(Oc1ccc(NC(=O)c2cccs2)cc1)C(=O)c1ccc(Cl)cc1 (stereo not given)
Cc1cc(NCCC(=O)Nc2ccccc2)nc(NCCc2ccccc2)n1
COc1ccc2nccc(N3CCN(CCNCc4ccc5c(n4)NC(=O)CO5)CC3)c2n1
CN(C)C(=O)c1cc(CNCc2ccccc2)ccc1-c1cccc(CNCc2ccc(-c3ccccc3)cc2)c1
COC(=O)c1cccc(CNCc2cccc(-c3cccc(-c4nc5ccc(C(F)(F)F)cc5[nH]4)c3)c2)c1
CC[C@H](C)CNC(=O)c1cncc(-c2ccc(CNCCCc3ccccc3)cc2)c1
